A selection: hits, their analogues and other compounds. The true share with any hit is near 12%.
BAZ2B inh = inhibitors of human BAZ2B bromodomain; actives 4.4% (n = 360,000); AlphaScreen BAZ2B-H3K14Ac peptide displacement; Q9UIF8; AID 504333; Potency, µM (titrated, usually from 114 µM), for inactives: at the highest dose activity change, negative = inhibition, hits mostly inhibitors; further: on the % scale 0 is the no-effect control and ±100 the full control effect; nearly all actives have a fitted effect of over 60% in size
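AlphaScreen displacement: compounds (up to 110uM) incubated 30 min at room temperature with a preformed 50 nM BAZ2B/50 nM biotinylated H3K14Ac peptide complex in PBS pH 7.4 with Tween-20. Donor and acceptor beads at 10 ug/mL final added, 20 min light-protected before reading.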
Sfp inh = blocks B. subtilis Sfp PPTase activity. Potency, µM, inactives show largest response in the series, negative = inhibition, hits mostly inhibitors. AID 1490. Biochemical Sfp PPTase activity, qHTS. actives 3.5% (n = 310,000). Q9F4F7;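 further: the enzyme is Sfp with the accession as filed and its product quenches rhodamine fluorescence; 0% = enzyme reaction without inhibitor and -100% = no enzyme wells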
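Buffer: 50 mM Hepes-Na pH 7.6, 10 mM MgCl2, 0.01% Nonidet P-40, 0.01% BSA. Enzyme 15 nM, pre-exposed to compound 15 min; substrates then added and fluorescence change tracked over 30 min.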
HP1b binding inh = HP1-beta chromodomain-methylated histone interaction inhibition; AlphaScreen HP1-beta / biotin-H3K9me3 peptide binding; Potency, µM (highest dose often 114 µM), inactives show at the top dose activity change, negative = inhibition, actives largely listed as inhibitors; actives 0.56% (n = 390,000); AID 540317; further: nearly all actives have a fitted effect of over 70% in size
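Compound inhibition of the preformed complex between 50 nM HP1-beta and 50 nM biotinylated H3K9me3 peptide was read by AlphaScreen. Buffer was PBS pH 7.4 with 0.01% Tween-20. Incubations ran 30 min at room temperature, with 10 ug/mL donor/acceptor beads.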
G9a inh = inhibitors of human histone lysine methyltransferase G9a. Potency, µM (doses to about 102 µM), for inactives: at the highest dose activity, negative = inhibition, hits mostly inhibitors. actives 8.8% (n = 350,000). G9a H3K9 monomethylation, AlphaScreen, 2 h; further: on the % scale 0 is the no-effect control and ±100 the full control effect; nearly all actives have a fitted effect of over 75% in size
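Chemiluminescent proximity detection of H3K9 monomethylation, read after 10 min bead incubation in the dark. Reaction: 20 nM G9a, 500 nM biotin-H3K9 peptide, 20 uM SAM cofactor, 2 h, room temperature, following 15 min enzyme-compound preincubation.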
JMJD2A Tudor = inhibitors of human JMJD2A Tudor domain; O75164; AlphaScreen JMJD2A-Tudor / H3K4me3 peptide binding; Potency, µM (doses to about 114 µM), inactives show at the top dose activity change, negative = inhibition, actives largely listed as inhibitors; actives 4.4% (n = 390,000); AID 504339; further: on the % scale 0 is the no-effect control and ±100 the full control effect; nearly all actives have a fitted effect of over 50% in size
An asterisk follows results filed as active; [ ] = remark or other dose. The call rests on the fitted dose curve; in most records, active means well fitted curve in the direction sought with a large enough effect; inconclusive means small, poorly fitted or top-dose-only effect, or another doubt; inactive means no such curve, though single readings can be large; an effect the other way counts as inactive or inconclusive. Potency means the concentration at half of the fitted maximal effect.

Screening Cc1ccccc1NC(=O)CSc1nc(-c2cccs2)nc2cc(=O)[nH]n12 returned BAZ2B inh 50.1µM*, HP1b binding inh 5.9%, G9a inh 17.0%[12.7 µM] and JMJD2A Tudor inconclusive.
For COc1ccc(N2C(=O)CC(N3CCC(c4nc5ccccc5[nH]4)CC3)C2=O)cc1 (stereo not drawn) the results were BAZ2B inh 10.0%, Sfp inh -2.2%, HP1b binding inh 57.5%, G9a inh 7.6%[12.7 µM] and JMJD2A Tudor 4.0%.
For CCc1cc(-c2n[nH]c(CCC(=O)O)c2-c2nc3ccccc3n2C)c(O)cc1O the results were BAZ2B inh -24.9%, Sfp inh 0.4%, HP1b binding inh 29.0%, G9a inh 7.08µM* and JMJD2A Tudor -16.8%.
For Cc1cccc(Nc2nnc(SCC3CCCCO3)s2)c1 (stereo not drawn) the results were BAZ2B inh -7.6%, Sfp inh 4.6%, HP1b binding inh 23.7%, G9a inh 10µM* and JMJD2A Tudor -2.7%.
For CCN(CC(=O)NC(=O)NCc1ccccc1)Cc1ccccc1 the results were BAZ2B inh 5.5%, Sfp inh 4.3%, HP1b binding inh 37.6% and JMJD2A Tudor 6.8%.
For COc1cc(/C=C2/C(=O)c3cccc([N+](=O)[O-])c3C2=O)c(Br)cc1O the results were BAZ2B inh 20µM*, Sfp inh 20µM*, HP1b binding inh 25.1µM*, G9a inh 10µM* and JMJD2A Tudor 17.8µM*.
For O=C(/C=C/c1ccc([N+](=O)[O-])cc1)Nc1cccnc1 the results were BAZ2B inh inconclusive, Sfp inh -4.8%, HP1b binding inh 35.4%, G9a inh 13.5% and JMJD2A Tudor inconclusive.
Screening CC(C)CN(CC(C)C)C(=O)CC(=O)NC(=O)c1ccc(Cl)cc1 returned BAZ2B inh 89.1µM*, Sfp inh 6.2%, HP1b binding inh 20.6%, G9a inh -5.0%[59 µM] and JMJD2A Tudor 16.1%.
For Cc1ccc2nc3ccc(N4CCCC4)nn3c(=O)c2c1 the results were BAZ2B inh -0.8%, Sfp inh 27.9%, HP1b binding inh 44.4%, G9a inh 9.7%[59 µM] and JMJD2A Tudor 3.2%.
`O=C1C=CC2=C3c4cc(O)c(O)cc4C[C@@]3(O)COC2=C1` gave Sfp inh 31.6µM*.
CN1/C(=C\C=C2/SC(=S)NC2=O)C(C)(C)c2ccccc21 was read as BAZ2B inh 7.94µM*, Sfp inh inconclusive, HP1b binding inh inconclusive, G9a inh 7.94µM* and JMJD2A Tudor inconclusive.
Screening O=C(O)c1ccc(N2CCN(C(c3ccccc3)c3ccccc3)CC2)c([N+](=O)[O-])c1 returned BAZ2B inh inconclusive, Sfp inh 5.1%, HP1b binding inh -10.3%, G9a inh 31.6µM* and JMJD2A Tudor inconclusive.
For CCCCCC(=O)N[C@@H](c1ccccc1)[C@@H](O)C(=O)O[C@H]1C[C@@]2(O)[C@@H](OC(=O)c3ccccc3)C3[C@](C)(C(=O)[C@H](OC(C)=O)C(=C1C)C2(C)C)[C@@H](O)C[C@H]1OC[C@@]31OC(C)=O (stereo partly drawn) the results were BAZ2B inh inconclusive, Sfp inh 16.2%, HP1b binding inh 19.2%, G9a inh 15.3% and JMJD2A Tudor -19.0%.
Screening O=C(CCc1nc(-c2ccccc2F)no1)Nc1cccc(C(F)(F)F)c1 returned BAZ2B inh -2.8%, HP1b binding inh 51.0%, G9a inh 10.4%[59 µM] and JMJD2A Tudor -1.4%.
`O=C(Cc1cccs1)Nc1nnc(SCC(=O)NC2CCCCC2)s1` gave BAZ2B inh -0.2%, Sfp inh -0.2%, HP1b binding inh 5.4%, G9a inh inconclusive and JMJD2A Tudor -17.3%[57.1 µM].
Screening O=C(O)c1cccc(Nc2ncnc3sccc23)c1 returned BAZ2B inh -14.2%, Sfp inh -16.1%, HP1b binding inh 32.6%, G9a inh 39.8µM* and JMJD2A Tudor -5.5%.
COCCN1C(=O)N(c2ccccc2)C(=O)C1CC(=O)Nc1cc(OC)cc(OC)c1 (stereo not drawn) was read as BAZ2B inh 0.5%, Sfp inh 7.2%, HP1b binding inh 15.2%, G9a inh inconclusive and JMJD2A Tudor -5.6%.
`Cc1ccccc1NC(=O)c1sc2nc(N3CCOCC3)c3c(c2c1N)CCCC3` gave BAZ2B inh 13.7%, Sfp inh inconclusive, HP1b binding inh 29.7%, G9a inh -1.0%[0.0925 µM] and JMJD2A Tudor 2.3%.
Screening O=c1c2c3nc4ccccc4nc3n(-c3ccc4c(c3)OCCO4)c2ncn1C1CCCC1 returned Sfp inh 6.5%, HP1b binding inh 42.1%, G9a inh -5.0%[59 µM] and JMJD2A Tudor 79.4µM*.
CCC(C)(C)n1nnnc1C(c1cccnc1)N1CCC(Cc2ccccc2)CC1 (stereo not drawn) was read as BAZ2B inh -0.7%, Sfp inh 17.8%, HP1b binding inh 12.9%, G9a inh -27.8% and JMJD2A Tudor -16.2%.
For O=C(O)c1ccc(N=Nc2c(O)ccc3ncccc23)cc1 the results were BAZ2B inh 1.58µM*, Sfp inh 0.4%, HP1b binding inh inconclusive, G9a inh 10µM* and JMJD2A Tudor 7.94µM*.
C/C(CC(=O)NC(C)(C)C)=N\NC(=O)c1ccccc1N was read as BAZ2B inh -20.3%, Sfp inh -6.8%, HP1b binding inh 4.2%, G9a inh inconclusive and JMJD2A Tudor 39.8µM*.
Screening Cc1ccc(NC(=O)CN2C(=O)N/C(=C/c3ccc(N4CCOCC4)cc3)C2=O)cc1 returned BAZ2B inh 6.3%, Sfp inh 12.0%, HP1b binding inh 6.9%, G9a inh 29.8%[59 µM] and JMJD2A Tudor -18.5%.
For O=C(Nc1nnc(C2CC2)s1)c1ccco1 the results were BAZ2B inh -5.3%, Sfp inh -2.5%, HP1b binding inh 19.9%, G9a inh -27.8% and JMJD2A Tudor -11.3%[11.4 µM].
Screening CCOc1ccc(C(=O)CCC(=O)NN2C(=O)NC3(CCCCC3)C2=O)cc1 returned BAZ2B inh -6.6%, HP1b binding inh 54.8%, G9a inh 35.9%[12.7 µM] and JMJD2A Tudor -9.0%.
`O=C(c1ccco1)N1CCN(Cc2c(Cl)cccc2Cl)CC1` gave BAZ2B inh 1.9%, Sfp inh 9.9%, HP1b binding inh 37.0%, G9a inh 6.8% and JMJD2A Tudor -9.8%.
For CCN(CC)c1ccc(NC(=O)CCNC(=O)c2ccco2)cc1 the results were BAZ2B inh inconclusive, Sfp inh 3.2%, HP1b binding inh -38.7%, G9a inh 7.94µM* and JMJD2A Tudor inconclusive.
Screening Cc1occc1C(=O)NC(C)C(C)(C)C (stereo not drawn) returned BAZ2B inh 4.1%, Sfp inh -9.7%, HP1b binding inh 28.8%, G9a inh -5.4%[59 µM] and JMJD2A Tudor -8.9%.
For Cn1c(-c2ccc(F)cc2)cnc1SCC(=O)N1CCCc2ccccc21 the results were BAZ2B inh 31.6µM*, Sfp inh -6.6%, HP1b binding inh inconclusive, G9a inh 44.7µM* and JMJD2A Tudor -29.1%[57.1 µM].
`COc1cc(NC2c3ccccc3C(=O)N2Cc2ccc3c(c2)OCO3)cc(OC)c1` (stereo not drawn) gave BAZ2B inh inconclusive, Sfp inh -2.7%, HP1b binding inh -9.0%, G9a inh 50.1µM* and JMJD2A Tudor inconclusive.
COc1ccc(Oc2ncnc3c2oc2ccc(Br)cc23)cc1 was read as BAZ2B inh -14.1%, Sfp inh 8.8%, HP1b binding inh 38.7%, G9a inh -4.5% and JMJD2A Tudor -2.3%.
Screening O=[N+]([O-])c1ccc(-c2cn(-c3ccccc3)c(=S)[nH]2)cc1 returned BAZ2B inh 5.2%, Sfp inh -10.8%, HP1b binding inh 10.4%, G9a inh inconclusive and JMJD2A Tudor -12.8%.

High-throughput results (PubChem)
